Data published in the supplement of paper PMC7695840.
Counter-ions that a name gives are not always drawn.

Columns and labels:
[1] = system: Staphylococcus aureus MW2 delta-mecA (mecA-); assay: normalized GFP fluorescence (growth of mecA- strain) (fraction of control range); higher = more growth of mecA- strain; conditions: compound concentration: 150 uM; cefoxitin: subinhibitory; fluorescent label: GFP
Method in brief: (§1)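 Pre-induced S. aureus MW2 cells with the gene (DsRed) and without it (GFP) were mixed 1:1 in LB holding a subinhibitory antibiotic dose set daily and grown on 150 μM compound (1.5% DMSO) in 1536-well plates, single replicate, for 20 h at 37 °C. DsRed (540/590) and GFP (485/520) readings were scaled per plate between single-strain control medians. Plates with high untreated ratios and rows with DsRed/GFP >10 were excluded.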

[2] = system: Staphylococcus aureus MW2 (mecA+); assay: normalized DsRed fluorescence (growth of mecA+ strain) (fraction of control range); higher = more growth of mecA+ strain; conditions: compound concentration: 150 uM; cefoxitin: subinhibitory; fluorescent label: DsRed
Method in brief: as §1

SMILES | normalized GFP fluorescence [1] | normalized DsRed fluorescence [2]
COC(=O)C1=C(C)NC(C)=C(C(=O)OCCN2CCN(C(c3ccccc3)c3ccccc3)CC2)C1c1cccc([N+](=O)[O-])c1 (stereo not given) | 0.002 | 0.944
CS(=O)(=O)c1ccc([C@@H](O)[C@@H](CO)NC(=O)C(Cl)Cl)cc1 | 0.776 | 0.661
COc1ccccc1OCCNCC(O)COc1cccc2[nH]c3ccccc3c12 (stereo not given) | 0.0386 | 1.17
CN(C)CC/C=C1/c2ccccc2COc2ccc(CC(=O)O)cc21 [Olopatadine hydrochloride (Opatanol)] | 0.475 | 0.587
CC(C)Cn1cnc2c(N)nc3ccccc3c21 | 0.18 | 1.09
CN(C)CCCN1c2ccccc2CCc2ccc(Cl)cc21 | -0.0283 | 0.939
CCN(C(=O)c1c(O)c2c(Cl)cccc2n(C)c1=O)c1ccccc1 | 0.0925 | 0.805
COC(=O)[C@H]1[C@H]2C[C@@H]3c4[nH]c5cc(OC)ccc5c4CCN3C[C@H]2C[C@@H](OC(=O)c2cc(OC)c(OC)c(OC)c2)[C@@H]1OC | 0.0258 | 1.04
CN1CCCN=C1COC(=O)C(O)(c1ccccc1)C1CCCCC1 (stereo not given) | 0.399 | 0.63
CCOc1ccccc1OC(c1ccccc1)C1CNCCO1 (stereo not given) [Reboxetine mesylate] | 0.435 | 0.581
O=C(O)CCC(=O)Nc1ccc(S(=O)(=O)Nc2nccs2)cc1 | 0.332 | 1.01
O=C1CCc2ccc(OCCCCN3CCN(c4cccc(Cl)c4Cl)CC3)cc2N1 | 0.0969 | 0.824
CC(=O)CC(c1ccc([N+](=O)[O-])cc1)c1c(O)c2ccccc2oc1=O (stereo not given) | 0.279 | 0.29
c1ccc2c(CC3=NCCN3)cccc2c1 | 0.526 | 0.668
CCCCNc1ccc(C(=O)OCCN(C)C)cc1 | 0.243 | 0.719
CN1[C@@H]2CC[C@H]1C[C@@H](OC(=O)c1c[nH]c3ccccc13)C2 [Tropisetron] | 0.528 | 0.582
Cc1cn[nH]c1 | 0.665 | 0.838
CC(C)NCC(O)COc1ccc(CCOCC2CC2)cc1 (stereo not given) [Betaxolol hydrochloride (Betoptic)] | 0.372 | 0.674
NS(=O)(=O)c1cc2c(cc1Cl)NCNS2(=O)=O | 0.562 | 0.865
COc1cc(C(=O)NCc2ccc(OCCN(C)C)cc2)cc(OC)c1OC | 0.326 | 0.862
CN(C)CC(c1ccc(O)cc1)C1(O)CCCCC1 (stereo not given) | 0.107 | 1.1
O=C(Oc1ccccc1C(=O)O)c1ccccc1O | 0.297 | 0.236
CC1=C(C(=O)O)N2C(=O)[C@@H](NC(=O)[C@H](N)c3ccccc3)[C@H]2SC1 | 0.18 | 1.02
Nc1nnc(-c2cccc(Cl)c2Cl)c(N)n1 [Lamotrigine] | -0.0077 | 1.04
Oc1ccc(C2CNCCc3c2cc(O)c(O)c3Cl)cc1 (stereo not given) | 0.582 | 0.979
CC(C)(C)NC(=O)[C@H]1CC[C@H]2[C@@H]3CC[C@H]4NC(=O)C=C[C@]4(C)[C@H]3CC[C@]12C | 0.27 | 0.691
CCCc1cc(C(N)=S)ccn1 [Protionamide (Prothionamide)] | 0.749 | 0.698

SMILES | normalized GFP fluorescence [1] | normalized DsRed fluorescence [2]
CC12CCC(CC1=O)C2(C)C (stereo not given) | 0.212 | 1.15
N[C@@H](Cc1cc(I)c(Oc2cc(I)c(O)c(I)c2)c(I)c1)C(=O)O | 0.297 | 0.575
CC1(C)[C@@H](OC(=O)CCC(=O)O)CC[C@]2(C)[C@H]3C(=O)C=C4[C@@H]5C[C@@](C)(C(=O)O)CC[C@]5(C)CC[C@@]4(C)[C@]3(C)CC[C@@H]12 | 0.146 | 0.249
Nc1nc(NC2CC2)c2ncn([C@H]3C=C[C@@H](CO)C3)c2n1 | 0.288 | 0.69
Nc1nc(CC(=O)Nc2ccc(CCNC[C@H](O)c3ccccc3)cc2)cs1 [Mirabegron (YM178)] | 0.336 | 1.03
COc1ccc2c(c1)C(=O)N(CCc1ccc(S(=O)(=O)NC(=O)NC3CCCCC3)cc1)C(=O)C2(C)C [Gliquidone] | 0.017 | 0.134
COc1cc2c(cc1Cc1cccc(Cl)c1F)c(=O)c(C(=O)O)cn2[C@H](CO)C(C)C [Elvitegravir (GS-9137)] | 0.0202 | 0.102
CCCCOc1ccc(CC(=O)NO)cc1 [Bufexamac] | 0.312 | 0.828
CO[C@@]1(NC(=O)CSCC#N)C(=O)N2C(C(=O)O)=C(CSc3nnnn3C)CS[C@@H]21 | 0.268 | 0.711
CCCN[C@H]1CCc2nc(N)sc2C1 [Pramipexole dihydrochloride monohydrate] | 0.713 | 0.597
OCc1cccnc1 | 0.896 | 0.471
C=C[C@H]1CN2CC[C@H]1C[C@H]2[C@H](O)c1ccnc2ccc(OC)cc12 | 0.628 | 0.748
CN[C@@H]1[C@H](O[C@H]2[C@H](O[C@H]3[C@H](O)[C@@H](O)[C@H](NC(=N)N)[C@@H](O)[C@@H]3NC(=N)N)O[C@@H](C)[C@]2(O)CO)O[C@@H](CO)[C@H](O)[C@H]1O | 0.292 | 0.832
COc1cc(Nc2ncc(F)c(Nc3ccc4c(n3)N(COP(=O)(O)O)C(=O)C(C)(C)O4)n2)cc(OC)c1OC | 0.774 | 0.602
COCCc1ccc(OCC(O)CNC(C)C)cc1 (stereo not given) | 0.861 | 0.587
COc1ccc2[nH]c([S@@+]([O-])Cc3ncc(C)c(OC)c3C)nc2c1 | 0.281 | 1.15
CCCCC(=O)N(Cc1ccc(-c2ccccc2-c2nnn[nH]2)cc1)[C@H](C(=O)O)C(C)C | 0.105 | 0.898
CCN1CCC[C@H]1CNC(=O)c1cc(S(N)(=O)=O)ccc1OC [Levosulpiride (Levogastrol)] | 0.447 | 0.695
CC(=O)N[C@@H](CS)C(=O)O | 0.328 | 0.653
Clc1ccccc1CN1CCc2sccc2C1 | 0.281 | 0.684
CCCCCNC(=N)N/N=C/c1c[nH]c2ccc(OC)cc12 | 0.0155 | 0.587
CCCCC1=NC2(CCCC2)C(=O)N1Cc1ccc(-c2ccccc2-c2nnn[nH]2)cc1 | 0.0654 | 0.337
Cn1ncnc1[C@H]1c2n[nH]c(=O)c3cc(F)cc(c23)N[C@@H]1c1ccc(F)cc1 [Talazoparib (BMN 673)] | 0.42 | 0.777
C[C@]12C=CC(=O)C=C1CC[C@@H]1[C@@H]2C(=O)C[C@@]2(C)[C@H]1CC[C@]2(O)C(=O)CO | 0.371 | 0.647
C[C@@H](c1ncncc1F)[C@](O)(Cn1cncn1)c1ccc(F)cc1F | 0.309 | 0.766
O=C1N=C(O)NC1(c1ccccc1)c1ccccc1 | 0.309 | 1.06
Cc1cccc(N(C)C(=S)Oc2ccc3ccccc3c2)c1 | 0.561 | 0.911

SMILES | normalized GFP fluorescence [1] | normalized DsRed fluorescence [2]
CN1CCN(C2=Nc3ccccc3Oc3ccc(Cl)cc32)CC1 | 0.35 | 1.01
CC(=O)O[C@H]1C[C@@H]2CC[C@@H]3[C@H](CC[C@@]4(C)[C@H]3C[C@H]([N+]3(C)CCCCC3)[C@@H]4OC(C)=O)[C@@]2(C)C[C@@H]1N1CCCCC1 | 0.425 | 0.572
CCN1CCCC1CNC(=O)c1cc(S(=O)(=O)CC)c(N)cc1OC (stereo not given) [Amisulpride] | 0.514 | 0.816
CC(=O)N(CC(O)CO)c1c(I)c(C(=O)NCC(O)CO)c(I)c(C(=O)NCC(O)CO)c1I (stereo not given) | 0.415 | 0.849
OC[C@H]1O[C@@H](n2cnc3c2N=CNC[C@H]3O)C[C@@H]1O [Pentostatin] | 0.461 | 0.689
O=C(O)c1cccnc1 [Niacin (Nicotinic acid)] | 0.536 | 0.614
CCCNC(C)C(=O)Nc1c(C)csc1C(=O)OC (stereo not given) [Articaine HCl] | 0.567 | 0.672
CCCCCCCCCCCCCCCCCCCCCCO | 0.3 | 0.765
CCN(CC)C(=O)c1cccc(C)c1 | 0.46 | 1.18
CN1CC(=O)N2[C@H](c3ccc4c(c3)OCO4)c3[nH]c4ccccc4c3C[C@@H]2C1=O | 0.112 | 0.636
NCCCC[C@H](N[C@@H](CCc1ccccc1)C(=O)O)C(=O)N1CCC[C@H]1C(=O)O | 0.972 | 0.642
CN1CCN2c3ccccc3Cc3ccccc3C2C1 (stereo not given) | 0.0802 | 1.52
N=C(N)NC(=N)NCCc1ccccc1 | 0.435 | 0.624
Cc1c(OCC(F)(F)F)ccnc1C[S+]([O-])c1nc2ccccc2[nH]1 (stereo not given) [Lansoprazole] | 0.122 | 0.553
CCCC(=O)Nc1ccc(OCC(O)CNC(C)C)c(C(C)=O)c1 (stereo not given) | 0.332 | 0.62
CN(C)CCC(c1ccc(Br)cc1)c1ccccn1 (stereo not given) | 0.11 | 1.02
CC(C)n1c(/C=C/C(O)CC(O)CC(=O)O)c(-c2ccc(F)cc2)c2ccccc21 (stereo not given) | 0.0168 | 0.369
C[C@@H]1NC(=O)[C@@H](N)CNC(=O)[C@H](C2CCNC(=N)N2)NC(=O)/C(=C/NC(N)=O)NC(=O)[C@H](CNC(=O)CC(N)CCCN)NC1=O.N=C1NCCC([C@@H]2NC(=O)/C(=C/NC(N)=O)NC(=O)[C@H](CNC(=O)CC(N)CCCN)NC(=O)[C@H](CO)NC(=O)[C@@H](N)CNC2=O)N1 (stereo not given in full) | 0.494 | 0.758
CCCCNc1cc(C(=O)O)cc(S(N)(=O)=O)c1Oc1ccccc1 | 0.446 | 0.877
COC(=O)Nc1nc2cc(C(=O)c3ccccc3)ccc2[nH]1 | 0.145 | 1.25
CC(C)NCC(O)COc1ccc(COCCOC(C)C)cc1 (stereo not given) | 0.499 | 0.658
Nc1c2c(nc3ccccc13)CCCC2 | 0.414 | 0.996
CC1=NN(c2ccc(C)c(C)c2)C(=O)/C1=N\Nc1cccc(-c2cccc(C(=O)O)c2)c1O | -0.0259 | 0.021
CCC[C@H](NC(=O)[C@@H]1[C@H]2CCC[C@H]2CN1C(=O)[C@@H](NC(=O)[C@@H](NC(=O)c1cnccn1)C1CCCCC1)C(C)(C)C)C(=O)C(=O)NC1CC1 [Telaprevir (VX-950)] | 0.0337 | 1.39
CC(C)[N+]1(C)[C@@H]2CC[C@H]1C[C@@H](OC(=O)C(CO)c1ccccc1)C2 (stereo not given in full) | 0.206 | 0.856
CCCCc1nc(Cl)c(CO)n1Cc1ccc(-c2ccccc2-c2nnn[nH]2)cc1 | 0.297 | 0.864
